About 79,000 compounds went through this panel and 15% of them were active in at least one assay; those are over-represented in the sample as a whole. The source made the active and inactive calls. Cut-off read from the data, not from the text of the source: active = growth inhibition above about 70%; inactive = the rest. Where a SMILES comes first, the peptide text is derived from it. [ ]: non-standard residue; d: D form. ξ: configuration not given here. ξV = CC(C)C(N)C(=O)O
Legend:
[1] = NCI Yeast Anticancer Drug Screen. Data for the rad50 strain (AID 155);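 note: 0% = growth of vehicle-only cultures of the same strain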; settings: S. cerevisiae rad50 strain growth inhibition; at 50.0 µM; stronger effect = higher value
Method in brief: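 Growth of the mutant yeast was measured after compound exposure and referenced to vehicle-treated cultures.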

[2] = NCI Yeast Anticancer Drug Screen. Data for the mec2-1 strain (AID 157); settings: S. cerevisiae mec2-1 strain, at 50.0 µM, stronger effect = higher value
Method in brief: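 Mutant yeast (mec2-1) grown with compound; growth inhibition relative to vehicle control reported.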

[3] = NCI Yeast Anticancer Drug Screen. Data for the sgs1 mgt1 strain (AID 161);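 note: 0% = growth of cultures given vehicle only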; settings: S. cerevisiae sgs1 mgt1 strain, at 50.0 µM, stronger effect = higher value
Method in brief: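 Yeast cells carrying a defined DNA-repair defect were exposed to test compounds. Growth inhibition was measured relative to vehicle-treated controls.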

[4] = NCI Yeast Anticancer Drug Screen. Data for the cln2 rad14 strain (AID 165);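 note: 0% = growth equal to vehicle treated cultures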; settings: S. cerevisiae cln2 rad14 strain, at 50.0 µM, stronger effect = higher value
Method in brief: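 Readout is yeast growth inhibition versus vehicle-treated controls, using a strain with cln2 and rad14 alterations exposed to compound.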

[5] = NCI Yeast Anticancer Drug Screen. Data for the mlh1 rad18 strain (AID 175); settings: S. cerevisiae mlh1 rad18 strain growth inhibition; at 50.0 µM; stronger effect = higher value
Method in brief: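 Genetically defined yeast (DNA repair-deficient) exposed to compounds; growth inhibition determined relative to vehicle.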

[6] = NCI Yeast Anticancer Drug Screen. Data for the bub3 strain (AID 167); settings: S. cerevisiae bub3 mutant strain, at 50.0 µM, stronger effect = higher value
Method in brief: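 Whole-cell yeast assay. The mutant strain was incubated with compounds, and growth inhibition was determined by comparison with vehicle-treated cells.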

Measured: growth inhibition

COc1cccc2c1CCC1(O)OC(=O)CC21 (centres undefined)
inactive: [1] -17.4% | [2] 5.15% | [3] -20.5% | [4] 2.1% | [5] -15.1%

CN(C)c1ncnc2c1ccn2CC(O)CO (centres undefined)
inactive: [1] -2.7% | [2] -11.1% | [3] -8.55% | [4] -54.5% | [5] -2.85%

NC(=O)CS(=O)Cc1cccc(Br)c1 (centres undefined)
inactive: [1] -13.9% | [2] -11.2% | [3] -17.6% | [4] 7.35% | [5] 6.5%

CC(=O)c1cc2c(Br)cccc2oc1=O
inactive: [1] -38% | [2] -42.4% | [3] -32.5% | [4] -3.3% | [5] -36.2%

CC(C)C(N)C(=O)NCC(=O)NCC(=O)O (stereo not drawn) (H-[ξV]-Gly-Gly-OH)
inactive: [1] -9.4% | [2] -22.2% | [3] -20.4% | [4] -8.15% | [5] -23.4%

CC(C)(C)C(=O)C(=O)O
inactive: [1] 19.9% | [2] -13.2% | [3] -3.7% | [4] 1.15% | [5] 14.6%

NC(N)=NC1NCC(=O)S1 (centres undefined)
inactive: [1] 0.2% | [2] -5.65% | [3] 4.3% | [4] 4.6% | [5] 21.9%

CC(=O)N(C)c1ccc(NC(=O)Nc2c(C)cccc2C)cc1
inactive: [1] 6.55% | [2] 10% | [3] 10.7% | [4] 4.85% | [5] 15.6%

O=C1NC(=O)C(CN2C(=O)/C(=C/c3cccc(O)c3)SC2=S)C(=O)N1
inactive: [1] -55.2% | [2] -20.8% | [3] -29.7% | [4] -20.6% | [5] -71.8%

CC1=C/C(=N\NC(N)=S)C(C(O)(C(F)(F)F)C(F)(F)F)C(C)(C)C1 (centres undefined)
inactive: [1] 65.9% | [2] 30.6% | [3] 47% | [4] 20.2% | [5] 59.8%

O=Nc1c(O)[nH]c2c(Cl)cccc12
inactive: [1] 0.1% | [2] -10.2% | [3] -15.2% | [4] -20.4% | [5] -5.25%

CCN=C(NCC)N(CC)CC
inactive: [1] -20.4% | [2] -5.75% | [3] -12.8% | [4] -11.6% | [5] -11.8%

CN(C)C=Nc1cccc2cnccc12
inactive: [1] 24.7% | [2] 3.4% | [3] 14.5% | [4] 21.2% | [5] -16.7%

COC1OC2COC(c3ccccc3)OC2C(OC(=O)c2ccc([N+](=O)[O-])cc2)C1OS(=O)(=O)c1ccc(C)cc1 (centres undefined)
inactive: [1] 39.6% | [2] 17.2% | [3] 21.6% | [4] 25.1% | [6] 0.7% | [5] 15.8%

Cc1nc(C(=O)N=C(N)N)c(N)nc1-c1ccccc1
inactive: [1] -22.6% | [2] -4.3% | [3] -7.7% | [4] -28.2% | [5] -4%

C=CCC1=C(C)C[C@@H]2CCC(=O)C=C12
inactive: [1] 9.05% | [2] -24.9% | [3] -8.5% | [4] 11.2% | [5] 5.5%

Ic1ccc([I+]c2ccc(I)cc2)cc1
active: [1] 94.4% | [2] 94.2% | [3] 97% | [4] 93.5% | [6] 94.3% | [5] 90.8%

COc1cc(CC2C(=O)NC(=O)NC2=O)ccc1OCc1ccccc1
inactive: [1] 17.8% | [2] -7.75% | [3] -5.1% | [4] -19.4% | [5] -47%

CCN(CC)CC#CCOc1ccc(/C=C/c2ccccn2)cc1
inactive: [1] 0.35% | [2] -13.4% | [3] 7.1% | [4] -14% | [5] -21.4%

c1ccc(Oc2ccccc2-c2ccccc2)cc1
inactive: [1] 6.1% | [2] -26.1% | [3] -0.7% | [4] -0.65% | [5] 15.9%

CCOC(=O)OC1CC2CC(OC(=O)OCC)c3cccc(Br)c3C2c2ccccc21 (centres undefined)
inactive: [1] 25.1% | [2] 12.9% | [3] 18.8% | [4] 0.05% | [5] 33.7%

CCC(O)C1CCCCC1O (centres undefined)
inactive: [1] -8.95% | [2] 8.35% | [3] -3.8% | [4] 15.7% | [6] 15.2% | [5] 2.45%

COc1ccc2c(c1)NC(c1ccccc1C(=O)O)c1cccn1-2 (centres undefined)
inactive: [1] 0.55% | [2] -20.9% | [3] 12.3% | [4] 5.75% | [5] 5.6%

CCCCOC(=O)C(=O)/C(=C\n1c(=S)[nH]c2cc(C)ccc21)C(=O)C=C(C)C
inactive: [1] -15.6% | [2] -22% | [3] 3.05% | [4] -22.4% | [5] -28.1%

Cc1nn(C(=O)c2ccccn2)c(-c2ccccc2)c1N=Nc1ccc(S(=O)(=O)Nc2ncccn2)cc1
inactive: [1] 26.4% | [2] -6% | [3] 17.9% | [4] 12.5% | [5] 40.4%

CON(C)c1nc(N)c(C#N)c(C#N)c1C#N
inactive: [1] 4.35% | [2] -23.7% | [3] 3.3% | [4] 13.4% | [5] 7.45%

Cc1ccc(NC(=O)C(=O)C2NC(=S)NC2=O)c([N+](=O)[O-])c1 (centres undefined)
inactive: [1] 8.35% | [2] 3.25% | [3] 17.8% | [4] 20.1% | [5] 8.55%

O=C1NC(=O)C(=CN2C(=O)/C(=C/c3ccc([N+](=O)[O-])cc3)SC2=S)C(=O)N1
inactive: [1] -0.4% | [2] 33.2% | [3] 40.6% | [4] 20.4% | [5] 21.9%

C/C(=N/NC(=S)N1CCCCC1)c1ccccc1O
inactive: [1] -17.4% | [2] -41.7% | [3] 1.55% | [4] 4.4% | [5] -5.75%

CC(C)N(C(=O)C12C3C4C1C1C2C3C41C(=O)C(C)(C)C)C(C)C (centres undefined)
inactive: [1] 43% | [2] 28.9% | [3] 52% | [4] 61% | [5] 50.8%

CC(=O)Oc1ccc(C(C)(C)C)cc1C
inactive: [1] 6.05% | [2] -10.1% | [3] -9.45% | [4] -6.85% | [5] -21.1%

O=C(Nc1cc(Br)c2cccc3c2c1CC3)c1ccccc1
inactive: [1] 6.35% | [2] 10.9% | [3] 1.45% | [4] -5.25% | [5] -0.95%

O=C1/C(=C2\CCc3ccccc32)Cc2ccccc21
inactive: [1] 14.1% | [2] 5.65% | [3] -4.2% | [4] -1.7% | [5] 8.15%

CCCC(=O)OC1C(CO)OC(n2cc(F)c(=O)[nH]c2=O)C1F (centres undefined)
inactive: [1] -7.85% | [2] 6.4% | [3] -8.6% | [4] -15.7% | [5] -17.8%

CCOP(=O)(O)C1CC2C3CC=C4CC(O)CCC4(C)C3CCC2(C)C1C(C)=O (centres undefined)
inactive: [1] 15.9% | [2] -3.25% | [3] -0.55% | [4] -14.4% | [5] 3.5%

C=C1C(=O)O[C@H]2[C@H]1[C@H](OC(=O)/C(C)=C\C)CC(=C)[C@@H]1[C@H](O)[C@H]3O[C@@]3(C)[C@@]12O
inactive: [1] 3.85% | [2] -14.8% | [3] 21.2% | [4] 5.25% | [5] -18%

CC(CN(C)C)C(=O)C(=Cc1ccccc1)C(=O)C(C)CN(C)C (centres undefined)
inactive: [1] 40.1% | [2] 13.1% | [3] 16.9% | [4] 22.5% | [6] -2.5% | [5] 20%

Cc1ccc(Nc2c3ccccc3nc3ccccc23)cc1C
active: [1] 98.8% | [2] 95.8% | [3] 97.7% | [4] 90.6% | [5] 98.5%

Clc1ccc(C2SCCS2)c(Cl)c1
inactive: [1] 56.8% | [2] 28.2% | [3] 59.1% | [4] 31.8% | [5] 38.5%

CC(=O)CCC(=O)c1ccoc1
inactive: [1] 9.05% | [2] -4.2% | [3] 4.4% | [4] -10.1% | [5] 9.25%

NNC(=O)CCSCCC(=O)NN
inactive: [1] 7.85% | [2] -17.2% | [3] 3.4% | [6] -5.95% | [5] -0.75%

OC1CCCCC1C1CCCCC1 (centres undefined)
inactive: [1] 28.9% | [2] 4.45% | [3] 15.2% | [6] -4.4% | [5] 26.7%

C#CCCC#C
inactive: [1] -4.4% | [2] -17.3% | [3] 8.4% | [6] -16.1% | [5] -5.8%

CCn1c(=O)ccc2ccc(N(CCO)CCO)nc21
inactive: [1] -19.9% | [2] 8.3% | [3] -0.15% | [6] -9% | [5] 10.1%

O=C(NO)c1ccccc1O
inactive: [1] 27.2% | [2] 21% | [3] -14.8% | [6] 8% | [5] 17.8%

O=CNCCNC=O
inactive: [1] 0.05% | [2] -2.25% | [3] -15% | [4] -12.7% | [5] -1.85%

CSc1nc(=O)n(CCC#N)nc1SC
inactive: [1] 32.6% | [2] 21.9% | [3] 34.9% | [6] 4.25% | [5] 12.2%

CC(=O)CCc1ccc2c(c1)OCCO2
inactive: [1] 27.9% | [2] -10.7% | [3] -7.55% | [6] -3.8% | [5] -20.9%

From PubChem BioAssay (NCI)
